In PubChem BioAssay (Tox21):
Values joined by “and” are separate entries in the source; they are usually repeats but may differ in a detail not shown here. Equal values may be shown once. Some compounds were tested as several samples or in several runs, with calls that do not always agree. Active and inactive are the calls of the source. A call without a number means that no potency is given here. Unless noted, calls follow the shape of the dose curve; as a rule, active = well fitted curve in the direction sought with a large enough effect in the repeat runs; inconclusive = weak or mixed curves; inactive = no such curve, though single readings can be large; an effect the other way counts as inactive or inconclusive.

Columns and labels:
[1] = tested on: thyroid hormone receptor (rat, GH3 cells); test: qHTS assay to identify small molecule agonists of the thyroid receptor (TR) signaling pathway (AID 743066; calls by dose curve)
[2] = qHTS assay to identify small molecule antagonists of the estrogen receptor alpha (ER-alpha) signaling pathway - cell viability counter screen (AID 743074; calls by dose curve;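 also: HEK293 cells carrying ER-alpha-UAS-bla reporter stimulated with 17beta-estradiol; nearly all actives have a fitted effect of over 45% in size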; also: potency is read from the fitted curve at half-maximal effect)
[3] = qHTS assay to identify small molecule antagonists of the estrogen receptor alpha (ER-alpha) signaling pathway using the BG1 cell line - cell viability counter screen (AID 743081);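 also: compound given together with 17beta-estradiol as the ER stimulus; nearly all actives have a fitted effect of over 45% in size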; also: potency is read from the fitted curve at half-maximal effect
Aromatase (Homo sapiens) = Aromatase (Homo sapiens) (UniProt P11511); test: qHTS assay to identify aromatase inhibitors (AID 743083); also: nearly all actives have a fitted effect of over 55% in size; also: potency is read from the fitted curve at half-maximal effect
Aromatase (Homo sapiens), sequence (P11511 whole entry, looked up): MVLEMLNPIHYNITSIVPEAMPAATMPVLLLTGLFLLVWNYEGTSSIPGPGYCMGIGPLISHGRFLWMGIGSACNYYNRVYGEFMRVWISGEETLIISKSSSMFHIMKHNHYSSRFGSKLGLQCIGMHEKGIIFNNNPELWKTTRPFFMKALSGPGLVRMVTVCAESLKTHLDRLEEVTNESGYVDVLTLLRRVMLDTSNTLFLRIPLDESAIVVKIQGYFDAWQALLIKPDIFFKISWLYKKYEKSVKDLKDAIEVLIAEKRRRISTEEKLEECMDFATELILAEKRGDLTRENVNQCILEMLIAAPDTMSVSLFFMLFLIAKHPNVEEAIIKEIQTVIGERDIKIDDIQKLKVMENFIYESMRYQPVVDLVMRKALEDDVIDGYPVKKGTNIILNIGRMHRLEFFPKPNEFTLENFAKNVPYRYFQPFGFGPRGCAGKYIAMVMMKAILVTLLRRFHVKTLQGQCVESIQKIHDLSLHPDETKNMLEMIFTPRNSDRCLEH

[4] = qHTS assay to identify aromatase inhibitors - cell viability counter screen (AID 743084);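 also: cells stimulated with testosterone during compound exposure; nearly all actives have a fitted effect of over 55% in size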; also: potency is read from the fitted curve at half-maximal effect
[5] = target: Aryl hydrocarbon receptor (Homo sapiens) (UniProt P35869); test: qHTS assay to identify small molecule that activate the aryl hydrocarbon receptor (AhR) signaling pathway (AID 743085); also: nearly all actives have a fitted effect of over 15% in size; also: potency is read from the fitted curve at half-maximal effect;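 as to activation: HG2L7.5c1 human HepG2 liver cells with stably integrated DRE-driven firefly reporter; series mostly up to about 70 µM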
Aryl hydrocarbon receptor (Homo sapiens), sequence (P35869 whole entry, looked up): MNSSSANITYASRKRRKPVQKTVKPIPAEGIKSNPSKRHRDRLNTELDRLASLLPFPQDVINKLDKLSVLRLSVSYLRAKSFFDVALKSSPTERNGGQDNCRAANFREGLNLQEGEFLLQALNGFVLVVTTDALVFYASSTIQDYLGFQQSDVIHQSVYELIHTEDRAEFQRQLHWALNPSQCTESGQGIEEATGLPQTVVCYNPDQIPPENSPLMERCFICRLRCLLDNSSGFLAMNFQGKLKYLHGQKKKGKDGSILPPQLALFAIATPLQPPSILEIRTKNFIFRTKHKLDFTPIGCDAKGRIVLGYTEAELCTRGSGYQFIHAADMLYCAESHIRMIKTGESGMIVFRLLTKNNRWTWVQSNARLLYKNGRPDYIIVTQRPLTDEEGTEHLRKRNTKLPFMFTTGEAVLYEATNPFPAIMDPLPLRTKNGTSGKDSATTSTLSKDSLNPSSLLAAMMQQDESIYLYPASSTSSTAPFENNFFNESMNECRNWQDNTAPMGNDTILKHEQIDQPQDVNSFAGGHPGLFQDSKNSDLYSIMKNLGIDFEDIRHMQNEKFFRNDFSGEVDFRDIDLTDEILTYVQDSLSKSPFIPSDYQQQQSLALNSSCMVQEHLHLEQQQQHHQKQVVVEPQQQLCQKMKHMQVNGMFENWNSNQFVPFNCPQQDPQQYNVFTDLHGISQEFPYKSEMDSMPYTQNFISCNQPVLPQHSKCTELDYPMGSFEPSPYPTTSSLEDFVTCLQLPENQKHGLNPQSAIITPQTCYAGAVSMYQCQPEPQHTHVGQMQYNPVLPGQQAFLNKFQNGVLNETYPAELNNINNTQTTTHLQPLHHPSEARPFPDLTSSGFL
Outline: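 Cell line HG2L7.5c1 (human hepatoma, 20× DRE-luc). Plated, 5 h 37C, compound/DMSO added, 24 h 37C. CellTiter-Fluor 30 min 37C → fluorescence; then ONE-Glo 30 min RT → luminescence.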

[6] = qHTS assay to identify small molecule that activate the aryl hydrocarbon receptor (AhR) signaling pathway - cell viability counter screen (AID 743086); also: nearly all actives have a fitted effect of over 45% in size; also: potency is read from the fitted curve at half-maximal effect
Outline: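 Cytotoxicity counter screen: CellTiter-Fluor signal (30 min, 37 C) in 4000 HepG2 cells/well carrying the DRE-luciferase reporter, following 24 h compound exposure at 37 C.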

[7] = target: Peroxisome proliferator-activated receptor gamma (Homo sapiens) (UniProt P37231); test: qHTS assay to identify small molecule agonists of the peroxisome proliferator-activated receptor gamma (PPARg) signaling pathway (AID 743094; active = well fitted activation curve with a large enough effect in the signal ratio in the repeat runs, not every such curve was filed as active; inconclusive = weak or mixed curves, or effect the other way; inactive = no such curve, though single readings can be large or run the other way; the % refers to the signal ratio)
Peroxisome proliferator-activated receptor gamma (Homo sapiens), sequence (P37231 whole entry, looked up): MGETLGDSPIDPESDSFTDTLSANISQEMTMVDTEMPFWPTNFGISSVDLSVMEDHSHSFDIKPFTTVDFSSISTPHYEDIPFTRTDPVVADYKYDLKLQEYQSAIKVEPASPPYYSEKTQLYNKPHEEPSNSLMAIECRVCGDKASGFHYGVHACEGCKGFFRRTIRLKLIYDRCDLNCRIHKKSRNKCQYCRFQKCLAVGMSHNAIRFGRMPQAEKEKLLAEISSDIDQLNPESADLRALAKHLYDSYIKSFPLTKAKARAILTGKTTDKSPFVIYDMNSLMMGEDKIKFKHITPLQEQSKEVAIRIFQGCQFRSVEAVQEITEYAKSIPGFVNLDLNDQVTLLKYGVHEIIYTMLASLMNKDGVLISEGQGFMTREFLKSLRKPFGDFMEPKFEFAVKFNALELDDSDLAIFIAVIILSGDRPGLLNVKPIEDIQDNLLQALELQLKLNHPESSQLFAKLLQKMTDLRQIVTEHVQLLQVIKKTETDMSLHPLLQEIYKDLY
Outline: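 Quantitative HTS agonist mode: stable HEK293H line with UAS-beta-lactamase reporter under PPARg control, 17 h compound exposure at 37C, fluorescence after 1 h FRET substrate loading at room temperature.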

[8] = target: Peroxisome proliferator-activated receptor gamma (Homo sapiens) (UniProt P37231); test: qHTS assay to identify small molecule antagonists of the peroxisome proliferator-activated receptor gamma (PPARg) signaling pathway (AID 743191; calls by dose curve; also: series mostly up to about 63 µM; nearly all actives have a fitted effect of over 30% in size)
Outline: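 Beta-lactamase reporter under UAS control in HEK293H PPARg-bla cells; compound treatment 17 h at 37C. Read-out: fluorescence intensity after 1 h room-temperature incubation with LiveBLAzer B/G FRET substrate.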

[9] = qHTS assay to identify small molecule antagonists of the peroxisome proliferator-activated receptor gamma (PPARg) signaling pathway - cell viability counter screen (AID 743194); also: nearly all actives have a fitted effect of over 55% in size; also: potency is read from the fitted curve at half-maximal effect
Outline: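 Viability was measured as CellTiter-Glo luminescence in GeneBLAzer PPARg UAS-bla HEK293H cells. These cells had been exposed 17 h at 37 C to compounds together with rosiglitazone at 50 nM final, with the beta-lactamase readout taken in the same wells.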

[10] = qHTS assay for small molecule agonists of the antioxidant response element (ARE) signaling pathway (AID 743202; active = well fitted activation curve with a large enough effect in the signal ratio in the repeat runs, not every such curve was filed as active; inconclusive = weak or mixed curves, or effect the other way; inactive = no such curve, though single readings can be large or run the other way; the % refers to the signal ratio; also: potency is read from the fitted curve at half-maximal effect)
Outline: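 An ARE-responsive beta-lactamase gene stably integrated in HepG2 cells serves as reporter. After 5 h plating and 16 h compound incubation at 37 C, fluorescence of the B/G FRET substrate was measured.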

[11] = qHTS assay for small molecule agonists of the antioxidant response element (ARE) signaling pathway - cell viability counter screen (AID 743203; calls by dose curve; also: nearly all actives have a fitted effect of over 55% in size)
Outline: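 Seeded at 2,000 cells/well, ARE-bla HepG2 cells were incubated 5 hrs before compound addition. After 16 hrs of treatment at 37C with 5% CO2, CellTiter-Glo reagent was added and luminescence read 30 min later.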

[12] = qHTS assay for small molecule activators of the heat shock response signaling pathway - cell viability counter screen (AID 743209); also: nearly all actives have a fitted effect of over 50% in size; also: potency is read from the fitted curve at half-maximal effect
Outline: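 First, HSE-bla HeLa cells were seeded at 1500 cells/well and kept overnight at 37 C. Next, compounds were pinned in and incubated 5 h. After the FRET substrate step, CellTiter-Glo was added and luminescence read 30 min later.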

[13] = qHTS assay for small molecule activators of the heat shock response signaling pathway (AID 743210; active = well fitted activation curve with a large enough effect in the signal ratio in the repeat runs, with a control signal flat, not every such curve was filed as active; inconclusive = weak or mixed curves; the % refers to the signal ratio;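 also: HeLa cells with beta-lactamase reporter driven by heat shock elements; series mostly up to about 63 µM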)
Outline: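 In HSE-bla HeLa cells, 5 h compound incubation (37 C) precedes addition of LiveBLAzer B/G substrate; after 2.5 h at room temperature, fluorescence intensity indicates reporter induction.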

[14] = qHTS assay to identify small molecule agonists of the peroxisome proliferator-activated receptor delta (PPARd) signaling pathway - cell viability counter screen (AID 743211); also: nearly all actives have a fitted effect of over 55% in size; also: potency is read from the fitted curve at half-maximal effect
Outline: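 HEK293H PPARd-bla, 3000 cells/well; 5 h preincubation 37C/5% CO2; cpd in DMSO, 17 h 37C; B/G FRET substrate 2 h RT; CellTiter-Glo 30 min RT, luminescence.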

[15] = target: Peroxisome proliferator-activated receptor delta (Homo sapiens) (UniProt Q03181); test: qHTS assay to identify small molecule agonists of the peroxisome proliferator-activated receptor delta (PPARd) signaling pathway (AID 743212; calls by dose curve)
Peroxisome proliferator-activated receptor delta (Homo sapiens), sequence (Q03181 whole entry, looked up): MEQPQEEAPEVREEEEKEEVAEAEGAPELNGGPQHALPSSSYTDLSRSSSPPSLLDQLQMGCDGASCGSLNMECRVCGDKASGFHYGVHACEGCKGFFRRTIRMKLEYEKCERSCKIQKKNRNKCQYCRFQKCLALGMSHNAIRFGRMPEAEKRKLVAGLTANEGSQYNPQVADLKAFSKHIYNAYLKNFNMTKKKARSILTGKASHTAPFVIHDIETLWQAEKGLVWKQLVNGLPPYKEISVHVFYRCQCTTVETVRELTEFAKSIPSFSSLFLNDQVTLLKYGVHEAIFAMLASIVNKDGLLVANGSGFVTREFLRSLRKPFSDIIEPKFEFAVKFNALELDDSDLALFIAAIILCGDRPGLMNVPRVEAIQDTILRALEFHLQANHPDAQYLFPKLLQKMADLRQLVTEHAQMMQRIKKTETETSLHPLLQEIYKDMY
Outline: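 HEK293H UAS-bla reporter cells, human PPARd system; compounds delivered in DMSO after 5 h plating, then at 37 C. Beta-lactamase FRET read, 2 h RT substrate step.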

[16] = target: Estrogen receptor (Homo sapiens) (UniProt P03372); test: qHTS assay to identify small molecule antagonists of the estrogen receptor alpha (ER-alpha) signaling pathway (AID 743069; active = well fitted curve in the direction sought with a large enough effect in the signal ratio in the repeat runs, not every such curve was filed as active; inconclusive = weak or mixed curves, or effect the other way; inactive = no such curve, though single readings can be large or run the other way; the % refers to the signal ratio; also: potency is read from the fitted curve at half-maximal effect)
Estrogen receptor (Homo sapiens), sequence (P03372 whole entry, looked up): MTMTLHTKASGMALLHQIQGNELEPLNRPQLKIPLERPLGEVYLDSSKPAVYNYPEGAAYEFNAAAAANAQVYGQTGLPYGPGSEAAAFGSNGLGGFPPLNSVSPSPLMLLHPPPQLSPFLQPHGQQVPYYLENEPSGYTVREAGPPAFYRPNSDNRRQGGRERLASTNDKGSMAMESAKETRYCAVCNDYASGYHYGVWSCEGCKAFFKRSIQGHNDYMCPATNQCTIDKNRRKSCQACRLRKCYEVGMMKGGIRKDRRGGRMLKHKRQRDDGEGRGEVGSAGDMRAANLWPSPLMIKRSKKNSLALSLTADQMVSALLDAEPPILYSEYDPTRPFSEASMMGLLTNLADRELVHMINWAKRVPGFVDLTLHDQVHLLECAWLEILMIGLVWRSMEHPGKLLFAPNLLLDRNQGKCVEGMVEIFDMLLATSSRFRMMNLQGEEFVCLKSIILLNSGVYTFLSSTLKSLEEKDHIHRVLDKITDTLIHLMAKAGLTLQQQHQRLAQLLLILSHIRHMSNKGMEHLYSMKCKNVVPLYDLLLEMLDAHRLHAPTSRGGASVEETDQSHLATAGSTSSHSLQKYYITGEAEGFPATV
Outline: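 Compound effects are measured against 17beta-estradiol stimulation in HEK293 cells with a UAS-controlled beta-lactamase reporter for ER-alpha. Exposure lasts 18 hr at 37C; LiveBLAzer B/G FRET substrate follows for 2 hr at room temperature.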

[17] = target: Estrogen receptor (Homo sapiens) (UniProt P03372); test: qHTS assay to identify small molecule agonists of the estrogen receptor alpha (ER-alpha) signaling pathway (AID 743075; calls by dose curve; also: potency is read from the fitted curve at half-maximal effect)
[18] = target: Estrogen receptor (Homo sapiens) (UniProt P03372); test: qHTS assay to identify small molecule agonists of the estrogen receptor alpha (ER-alpha) signaling pathway using the BG1 cell line (AID 743079); also: nearly all actives have a fitted effect of over 20% in size; also: potency is read from the fitted curve at half-maximal effect
[19] = qHTS assay to identify small molecule antagonists of the estrogen receptor alpha (ER-alpha) signaling pathway using the BG1 cell line (AID 743080; calls by dose curve;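 also: BG1 cells stimulated with 17beta-estradiol alongside compound; series mostly up to about 70 µM; nearly all actives have a fitted effect of over 25% in size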)
Outline: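 Luciferase inhibition measured with ONE-Glo after 30 min at RT in BG1Luc4E2 cells given test compounds and 17beta-estradiol for 21.5 h at 37 C; CellTiter-Fluor viability read in the same wells beforehand.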

Compound	outcome [1]	Potency [2]	Potency [3]	Potency (Aromatase (Homo sapiens))	Potency [4]	Potency [5]	Potency [6]	outcome [7]	Potency [8]	Potency [9]	Potency [10]	Potency [11]	Potency [12]	outcome [13]	Potency [14]	outcome [15]	Potency [16]	Potency [17]	Potency [18]	Potency [19]
c1ccc2[nH]cnc2c1	inactive	inactive	inactive	inactive	inactive	inactive	inactive	inactive	inactive	inactive	inactive	inactive	inactive	inactive	inactive	inactive	–	–	–	–
COC(=O)c1ccccc1O	inactive	inactive	inactive	inactive	inactive	inactive	inactive	–	–	inactive	inactive	inactive	inactive	–	inactive	inactive	inactive	inactive	23.7 µM (active) and inactive	inactive
O=S(=O)(Oc1ccc(Cl)cc1Cl)c1ccccc1	inactive	inactive	inactive	inactive	inactive	inactive	inactive	inactive	inactive	inactive	inactive	inactive	inactive	inactive	inactive	inactive	inactive	7.9 µM [activator] (active) and 55 µM [activator] (active)	19.7 µM (active) and 30.6 µM (active)	–
CC(C)(C)C(=O)C1C(=O)c2ccccc2C1=O	inactive	inactive	–	inactive	–	–	–	–	–	inactive	–	inactive	inactive	inactive	inactive	inactive	54.4 µM [inconclusive] (active) and 54.9 µM [inconclusive] (active)	inactive	–	–
CCOC(=O)C1OC1c1ccccc1 (stereo unspecified)	inactive	inactive	inactive	inactive	inactive	inactive	inactive	inactive	inactive	inactive	inactive	inactive	inactive	inactive	inactive	inactive	–	–	–	–
CN(CCOc1ccc(CC2SC(=O)NC2=O)cc1)c1ccccn1 (stereo unspecified)	inactive	inactive	inactive	–	–	inactive	inactive	–	–	inactive	21.6 µM (active) and inactive	inactive	inactive	inactive	inactive	–	inactive	inactive	inactive	inactive
CN(C)c1ccc(C(=N)c2ccc(N(C)C)cc2)cc1	inactive	–	30.3 µM (active) and 14.8 µM (active)	–	–	–	23.4 µM (active)	inactive	–	23.6 µM (active)	–	inactive	inactive	inactive	–	inactive	37.4 µM [inconclusive] (active)	inactive	–	–
O=C1CCCCC1	inactive	–	inactive	inactive	inactive	inactive	inactive	inactive	inactive	inactive	inactive	inactive	inactive	inactive	inactive	inactive	inactive	inactive	inactive	inactive
CCc1ccc(O)cc1	inactive	inactive	inactive	inactive	inactive	inactive	inactive	inactive	inactive	inactive	inactive	inactive	inactive	inactive	inactive	inactive	–	–	–	–
CCCCC(CC)COC(C)=O (stereo unspecified)	inactive	inactive	inactive	inactive	inactive	inactive	inactive	inactive	inactive	inactive	inactive	inactive	inactive	inactive	inactive	inactive	–	–	–	–
CCCCC(CC)C(=O)OCCOCCOCCOC(=O)C(CC)CCCC (stereo unspecified)	inactive	inactive	inactive	inactive	inactive	–	inactive	inactive	inactive	inactive	inactive	inactive	inactive	inactive	inactive	inactive	inactive	inactive	inactive	inactive
CC1(C)O[C@@H]2C[C@H]3[C@@H]4C[C@H](F)C5=CC(=O)CC[C@]5(C)[C@H]4[C@@H](O)C[C@]3(C)[C@]2(C(=O)CO)O1	inactive	inactive	inactive	inactive	inactive	inactive	inactive	inactive	–	inactive	inactive	inactive	inactive	inactive	inactive	–	–	–	inactive	–
O=C(c1cc(O)c(O)c(O)c1)c1ccc(O)c(O)c1O	inactive	inactive	68.4 µM (active) and 61.1 µM (active)	inactive	34.3 µM (active)	15.4 µM (active)	30.5 µM (active)	–	inactive	inactive	–	inactive	inactive	inactive	inactive	inactive	inactive	inactive	inactive	inactive
C=C(C)C(=O)OCCCCCC	inactive	inactive	inactive	inactive	inactive	–	inactive	inactive	–	inactive	inactive	inactive	inactive	inactive	inactive	inactive	inactive	inactive	inactive	inactive
O=C(c1ccc(O)cc1)c1ccc(O)cc1O	inactive	inactive	inactive	inactive	inactive	24.3 µM (active)	inactive	inactive	–	inactive	–	inactive	inactive	inactive	inactive	inactive	–	11.1 µM [inconclusive] (active) and 21.9 µM [inconclusive] (active)	5.5 µM (active) and 9.69 µM (active)	inactive
NCCc1ccc(O)c(O)c1	inactive	inactive	inactive and 54.6 µM (active)	inactive	27.4 µM (active)	inactive	inactive	inactive	inactive	inactive	109 nM (active) and 376 nM (active)	inactive	inactive	–	inactive	–	inactive	inactive	–	–
O=S(=O)(O)c1cc(S(=O)(=O)O)c2c(N=Nc3ccccc3)c(O)ccc2c1	inactive	inactive	27.4 µM (active) and 30.6 µM (active)	inactive	24.4 µM (active) and 27.3 µM (active)	inactive	21.8 µM (active) and 21.7 µM (active)	–	–	inactive	inactive	inactive	inactive	inactive	inactive	inactive	inactive	inactive	inactive	inactive
CCc1ccccc1O	inactive	–	inactive	inactive	inactive	inactive	inactive	inactive	inactive	inactive	inactive	inactive	inactive	inactive	inactive	inactive	inactive	inactive	inactive	inactive
NC(=O)/N=N/C(N)=O	inactive	–	inactive	inactive	inactive	inactive	inactive	inactive	–	inactive	inactive	inactive	inactive	–	inactive	inactive	inactive	inactive	inactive	inactive
CC(=O)[C@@]1(O)CC[C@H]2[C@@H]3CCC4=CC(=O)CC[C@]4(C)[C@H]3CC[C@@]21C	–	inactive	inactive	–	–	–	inactive	–	–	inactive	–	inactive	inactive	inactive	inactive	inactive	–	–	–	–
C=C(C#N)C(=O)OCC	inactive	inactive	inactive	inactive	inactive	inactive	inactive	inactive	–	inactive	inactive	inactive	inactive	inactive	inactive	inactive	–	–	–	–
Oc1ccc2ccccc2c1	–	inactive	inactive	inactive	inactive	49.7 µM (active) and 27.3 µM (active)	inactive	–	–	inactive	35.2 µM (active) and 21.7 µM (active)	inactive	inactive	inactive	inactive	–	–	–	–	–
COC(=O)Nc1nc2ccc(Sc3ccccc3)cc2[nH]1	inactive	inactive	inactive	inactive	inactive	1.8 µM (active) and 9.69 µM (active)	inactive	inactive	–	inactive	–	inactive	inactive	–	–	inactive	–	–	–	–
Nc1nc2ncc(CNc3ccc(C(=O)N[C@@H](CCC(=O)O)C(=O)O)cc3)nc2c(=O)[nH]1	–	inactive	inactive	inactive	inactive	inactive	inactive	inactive	–	inactive	inactive	inactive	inactive	inactive	inactive	inactive	–	–	–	–
Oc1ccc(OCc2ccccc2)cc1	–	inactive	inactive	inactive	inactive	inactive	inactive	–	–	inactive	21.2 µM (active) and inactive	inactive	inactive	inactive	inactive	inactive	inactive	11.4 µM [activator] (active) and 53.8 µM [inconclusive] (active)	8.04 µM (active) and 9.48 µM (active)	–
C=C(C)C(=O)OCC(CC)(COC(=O)C(=C)C)COC(=O)C(=C)C	inactive	–	inactive	inactive	inactive	inactive	inactive	inactive	inactive	inactive	inactive	inactive	12.1 µM (active)	–	inactive	inactive	–	–	–	–
C=C1CC[C@H](O)CC1=C/C=C1\CCC[C@]2(C)[C@@H]([C@H](C)/C=C/[C@H](C)C(C)C)CC[C@@H]12	inactive	54.5 µM (active) and 54.9 µM (active)	inactive	inactive and 61.1 µM (active)	inactive	inactive	inactive	–	–	–	13.6 µM (active) and 24.3 µM (active)	inactive	inactive	–	54.5 µM (active) and 6.16 µM (active)	–	–	–	–	–
